Measured values: PubChem BioAssay (Tox21)
Where “and” joins values, the source holds several entries; their conditions need not be identical. Equal values may be shown once. Results filed as inconclusive are left out. Entries that show only a call come without a potency. Unmarked numbers belong to inactive results. Calls of active or inactive are those of the source. Calls come from the whole dose curve; as a rule, active = well fitted cell-killing curve with a large enough effect in the repeat runs; inconclusive = weak or mixed curves, or effect the other way; inactive = flat fitted curve, though single readings scatter.
Potency is the fitted concentration of half-maximal effect.

Assay: Nuclear factor erythroid 2-related factor 2/antioxidant responsive element (Nrf2/ARE) small molecule agonists: qHTS cell viability counter screen in human keratinocytes (AID 1919968); note: nearly all actives have a fitted effect of over 55% in size
Settings: KeratinoSens HaCaT ARE cells viability, CellTiter-Fluor, 24 h; series mostly up to 92.4 µM; activity change, negative = cytotoxicity: at the top concentration
In short: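 Parallel cytotoxicity read: KeratinoSens HaCaT cells, compound treatment 23 h, viability by CellTiter-Fluor fluorescence 1 h post-reagent.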
In the case of `CCCCCCCCCCCCOCC1CO1` (centres undefined), the Potency is reported as “inactive”. In the case of `CCC/C=C/C=O`, the Potency is reported as “inactive”. For `CCCCC(CC)COC(C)=O` (centres undefined), the Potency was “inactive”. With `NC[C@H](O)c1ccc(O)c(O)c1` the Potency was “inactive”. With `CC/C=C\C/C=C\C/C=C\CCCCCCCC(=O)O` the “activity change, negative = cytotoxicity” value was 3.98%. In the case of `OCCNCCO`, the Potency is reported as “inactive”. In the case of `CCCCC(CC)COP(=O)(O)OCC(CC)CCCC` (centres undefined), the Potency is reported as 54.6 µM (active) and 54.5 µM (active). With `OC[C@H]1O[C@@H]2O[C@H]3[C@H](O)[C@@H](O)[C@@H](O[C@H]4[C@H](O)[C@@H](O)[C@@H](O[C@H]5[C@H](O)[C@@H](O)[C@@H](O[C@H]6[C@H](O)[C@@H](O)[C@@H](O[C@H]7[C@H](O)[C@@H](O)[C@@H](O[C@H]1[C@H](O)[C@H]2O)O[C@@H]7CO)O[C@@H]6CO)O[C@@H]5CO)O[C@@H]4CO)O[C@@H]3CO` the “activity change, negative = cytotoxicity” value was 7.24%. For `O=c1[nH]cnc2[nH]ncc12`, the Potency was “inactive”. In the case of `Oc1ccc2cc(SSc3ccc4cc(O)ccc4c3)ccc2c1`, the Potency is reported as “inactive”. For `O=C(O)c1ccc(C(=O)O)c(C(=O)O)c1`, the Potency was “inactive”. For `O=C1c2ccccc2CCc2ccccc21`, the Potency was “inactive”. For `CCN(CC)c1ccc(C(=O)c2ccccc2C(=O)O)c(O)c1`, the Potency was “inactive”. In the case of `Clc1ccc2c(c1)C(N1CCNCC1)=Nc1ccccc1O2`, the Potency is reported as 61.1 µM (active). In the case of `C=CC(=O)NCOCCCC`, the Potency is reported as “inactive”. In the case of `N[C@@H](Cc1c[nH]c2ccc(O)cc12)C(=O)O`, the Potency is reported as “inactive”. In the case of `O=[N+]([O-])c1ccc2nc[nH]c2c1`, the Potency is reported as “inactive”. In the case of `CN=C(NC#N)NCCSCc1nc[nH]c1C`, the Potency is reported as “inactive”. In the case of `O=C(O)c1ccccc1C(c1ccc(O)cc1)c1ccc(O)cc1`, the Potency is reported as “inactive”. For `CN(Cc1cnc2nc(N)nc(N)c2n1)c1ccc(C(=O)N[C@@H](CCC(=O)O)C(=O)O)cc1`, the Potency was “inactive”. In the case of `CCCCCCCCCCCCCC[P+](CCCC)(CCCC)CCCC`, the Potency is reported as 9.63 µM (active) and 24.3 µM (active). With `CC1COc2ccccc2N1C(=O)C(Cl)Cl` (centres undefined) the Potency was “inactive”. In the case of `OC1CCCC1`, the Potency is reported as “inactive”. For `C[C@]12CCC(=O)C=C1CC[C@@H]1[C@@H]2[C@@H](O)C[C@@]2(C)[C@H]1CC[C@]2(O)C(=O)CO`, the Potency was “inactive”. With `S=C(NC1CCCCC1)NC1CCCCC1` the Potency was 26.8 µM (active) and 24.3 µM (active). For `CC(C)c1ccc(S(=O)(=O)O)cc1`, the Potency was “inactive”. In the case of `CC(C)CC(C)O` (centres undefined), the Potency is reported as “inactive”. In the case of `C[N+](C)(C)CCO`, the Potency is reported as “inactive”. With `OCC(CO)(CO)CO` the Potency was “inactive”. For `CC1(C)O[C@@H]2C[C@H]3[C@@H]4C[C@H](F)C5=CC(=O)C=C[C@]5(C)[C@@]4(F)[C@@H](O)C[C@]3(C)[C@]2(C(=O)CO)O1`, the Potency was “inactive”. With `CC(C)OC(=O)C(C)(C)Oc1ccc(C(=O)c2ccc(Cl)cc2)cc1` the “activity change, negative = cytotoxicity” value was 27.3% [at 42.5 µM]. With `CCCCCCCCCCCC(=O)N(C)CC(=O)O` the Potency was “inactive”. For `O=C(COc1ccc(Cl)cc1)N1CCN(Cc2ccc3c(c2)OCO3)CC1`, the Potency was “inactive”. With `CCC(=O)O[C@H]1[C@H](O[C@@H]2[C@@H](C)[C@H](O[C@H]3C[C@@](C)(OC)[C@@H](O)[C@H](C)O3)[C@@H](C)C(=O)O[C@H](CC)[C@@](C)(O)[C@H](O)[C@@H](C)C(=O)[C@H](C)C[C@@]2(C)O)O[C@H](C)C[C@@H]1N(C)C` the “activity change, negative = cytotoxicity” value was 0.474% [at 42.5 µM]. In the case of `O=C1OC2(c3ccccc31)c1cc(Br)c(O)c(Br)c1Oc1c2cc(Br)c(O)c1Br`, the “activity change, negative = cytotoxicity” value is reported as 6.18% [at 42.5 µM]. With `Cc1cc(OCCOCC[N+](C)(C)Cc2ccccc2)ccc1C(C)(C)CC(C)(C)C` the Potency was 21.6 µM (active) and 7.5 µM (active). With `NCCNCCNCCNCCN` the Potency was “inactive”. For `CC(=O)OC1CC(C)OC(C)O1` (centres undefined), the Potency was “inactive”. With `O=C1CC2(CCCC2)CC(=O)N1CCCCN1CCN(c2ncccn2)CC1` the “activity change, negative = cytotoxicity” value was -3.42% [at 42.5 µM].
